The whole screen tested about 69,000 compounds, of which about 8,600 (12%) showed an effect of 50% or more. The full list was thinned out, with strong results kept by preference.
system: Plasmodium berghei; assay: Screen against P. berghei liver stage (PbLuc), transformed with Luciferase, at 10uM; format: functional, HepG2; conditions: tested at 10 uM

Row | Compound | INHIBITION
1 | O=C1[C@@H]2CCN(Cc3ccc(F)cc3)C[C@@H]2OCCN1c1cccnc1 | 24.9%
2 | Cn1cc(Br)c(C(=O)NCCCn2cc(Br)cn2)n1 | -16.3%
3 | COc1cc(-c2nc(C3CC3)nn2-c2ccnc(C)c2)nc(OC)n1 | -10.2%
4 | Cc1occc1C(=O)N1CCO[C@H]2[C@@H](Oc3ccccn3)CC[C@@H]21 | 30.7%
5 | O=C1[C@H]2CN(C3CCOCC3)C[C@H]2CN1Cc1cccc(F)c1 | 1.48%
6 | O=C(CCn1c(C(F)(F)F)cc2cccnc21)N1CCC(O)CC1 | 29.2%
7 | Cc1c(CN2CCCC(C(=O)c3ccc(C(C)(C)C)cc3)C2)cnn1C (centres undefined) | 89.4%
8 | CCC(=O)Nc1ccc(OCC(=O)N(C)C(C)c2ccon2)cc1 (centres undefined) | 10.7%
9 | COCc1noc(-c2ccc(N(C)Cc3ccc(C)o3)nc2)n1 | -26.7%
10 | Nc1nc2c(c(N3CCC(CCn4cccn4)CC3)n1)CCNCC2 | 31.4%
11 | COc1cc(Br)cc(CNC2CCCNC2=O)c1O (centres undefined) | 60%
12 | Cc1cc2n(n1)[C@@H](C(F)(F)F)C[C@@H](C1CCN(C(=O)C3CC3)CC1)N2 | -4.51%
13 | O=C1NCc2ccccc2CC12CCN(Cc1c(F)cccc1Cl)C2 (centres undefined) | -9.73%
14 | CSC1=Nc2c(cnn2-c2ccccc2)C2=NCCCN12 | 73.9%
15 | O=C(NC1=NCCCN1c1ccc(Cl)cc1)c1cccc(Cl)c1 | 15.1%
16 | COCc1noc(-c2ccc(N3CCCC3c3nccs3)nc2)n1 (centres undefined) | 43%
17 | COc1cccc(-c2ncc(CN3CC[C@@H]4CC[C@H](C3)N4)s2)c1 | 46.1%
18 | Cc1cc(N2CCCC2c2cncc(N(C)C)n2)ncn1 (centres undefined) | 14.7%
19 | CN(c1ccc(CNC(=O)c2ccc(O)nc2)cc1)C1CCCCC1 | 67.8%
20 | CCc1ccccc1OCCNCCc1c[nH]cn1 | 51.3%
21 | O=c1[nH]c(CCN2CCCC2Cn2cccn2)nc2ccccc12 (centres undefined) | 14.4%
22 | Cc1nccn1C1CCCN(C(=O)c2ccc3nncn3c2)C1 (centres undefined) | 40.2%
23 | CN(Cc1ccccc1)C(=O)CSc1ccc2c(c1)OCCO2 | 73.1%

Row | Compound | INHIBITION
24 | Cc1cccn2c(CNC(C)CCn3cccn3)cnc12 (centres undefined) | 32.3%
25 | CN(Cc1ccc([S+](C)[O-])cc1)c1ccc(Cl)cn1 (centres undefined) | 33%
26 | COC(=O)C(CNC(=O)Nc1nncs1)Cc1ccc(O)cc1 (centres undefined) | 51%
27 | O=C(c1ccc(Cl)s1)N1CCC2(CNS(=O)(=O)c3cnccc3O2)C1 (centres undefined) | 21.7%
28 | CC1(C)CC1(C(=O)N1CC(c2cccnc2)C1)c1ccc(F)cc1 (centres undefined) | 21.2%
29 | O=C(CCCNC(=O)Nc1ccc(F)cc1)Nc1cn[nH]c1 | 20.7%
30 | CC1c2ccc(F)cc2CCN1C(=O)c1[nH]c(=O)[nH]c(=O)c1N (centres undefined) | 23.6%
31 | C=C(C)CNC(C)c1ccc(S(C)(=O)=O)c(F)c1 (centres undefined) | -13.1%
32 | COc1ccsc1C(=O)Nc1cc(CN2CCOCC2)ccc1C | -29.4%
33 | CC(Nc1ncnc2c1NC(=O)CN2)c1ccc2c(c1)OCO2 (centres undefined) | 48.2%
34 | CCN(C(=O)Cn1cc(NC(=O)C(C)(C)C)cn1)c1ccccc1 | 7.65%
35 | COCCOc1ncccc1C(=O)N1CCCC(n2ccnc2C)C1 (centres undefined) | -19.9%
36 | COc1cccc(OC)c1C(=O)NCC(c1cccn1C)N1CCCC1 (centres undefined) | 30%
37 | CN(CCCO)Cc1cc(Cl)ccc1OCC(O)CN1CCCCCC1 (centres undefined) | -50.7%
38 | O=C(CC1CC2(CCN(CC3CC3)CC2)c2ccccc21)NC1CCC1 (centres undefined) | 34.4%
39 | O=C(Cc1ccsc1)N1CCC(O)(CN2CCc3ccccc3C2)C1 (centres undefined) | 30.8%
40 | Cc1occc1C(=O)N1CCC2(CC1)NC(=O)CC2c1cnn(C)c1 (centres undefined) | 42.1%
41 | CC1c2ncc(COc3cccnc3)n2CCN1C(=O)Cc1ccco1 (centres undefined) | -36.3%
42 | Oc1nc(N2CCOCC2)nc2nccc(-c3ccccn3)c12 | -21.3%
43 | COCc1ccc(OC)c(CNC2CCCNC2=O)c1 (centres undefined) | -9.51%
44 | Cc1nn(C)c(C)c1CN1CCN(CC2(O)CCCN(C)C2)CC1 (centres undefined) | 20.9%
45 | CN(C)c1cnn(Cc2nc3ccccc3n2C)c(=O)c1 | 29.4%
46 | CC(C)CNC(=O)CNC(=O)NC(c1nccs1)C1CC1 (centres undefined) | 8.59%

Row | Compound | INHIBITION
47 | c1cc(COC[C@@H]2CCC[C@@]23CNCCO3)ccn1 | 68.2%
48 | CC(=O)Nn1ccc2c(nnc3c(-c4ccccc4)cnn32)c1=O | 58.5%
49 | CCOc1ccccc1-n1c(C2CCC2)n[nH]c1=O | -27.5%
50 | CCN1CCN(c2ccc(CNC(=O)c3cnn(C)c3C)cn2)CC1 | -15.5%
51 | Cc1n[nH]c(C)c1C1CCCN1C(=O)NC(C)(C)C (centres undefined) | 31.1%
52 | O=C(N1CCCC1)N1CC[C@H]2[C@H]1CCN2c1ncccn1 | 19.8%
53 | COc1ccc(Oc2ncccc2NC(=O)N2CCOCC2)cc1 | 55.5%
54 | Cc1nc(CN2CCN(Cc3nccn3C)CC2)no1 | 33.7%
55 | CCC(=O)N1CCC(c2ncc3c(n2)CCNC3)CC1 | 37.6%
56 | CN(C)C[C@H]1CC[C@@H](Cc2ccc3c(cnn3C)c2)O1 | 32.4%
57 | Cc1cc(CNCc2c(C)n(CC(C)C)c3ccccc23)[nH]n1 | 27.4%
58 | CC(C)NC(=O)C1CN(C(=O)Nc2cccc(F)c2)CC12CCOCC2 (centres undefined) | 17.1%
59 | CC(Nc1c(F)cc(C#N)cc1F)c1cccc(S(N)(=O)=O)c1 (centres undefined) | -68.1%
60 | CC(C)Cc1cc(CNC(=O)c2cccc3c2NCCC3)no1 | 44.3%
61 | COc1cccc(CN(C)C(=O)CSc2ccc3c(c2)OCCO3)c1 | -45.8%
62 | CN1CCC(c2cccc(-c3ccc(C(=O)O)cc3)n2)CC1 | 15.5%
63 | CCc1ncc2c(n1)CN(C(=O)CNC(=O)C(C)C)C2 | 10.3%
64 | CCc1nnc(Nc2cc(C)nc(C3CCN(c4ncccn4)C3)n2)s1 (centres undefined) | -11.4%
65 | COc1cccc(S(=O)(=O)CCNC2CCc3ncnn3C2)c1 (centres undefined) | 41.2%
66 | Cc1cc(C)c2c(N3CCCN(C(=O)C4CCC4)CC3)ncnc2n1 | 30.9%
67 | Cc1nc(CN(C)CC(c2cccs2)N2CCOCC2)no1 (centres undefined) | 15.3%
68 | O=C1Nc2ccccc2C12CCCN(Cc1ccncc1)C2 (centres undefined) | 16.6%
69 | CC(C)(C)Nc1nc(-c2cccnc2)c(-c2ccnc(NCCO)n2)s1 | 59%

Row | Compound | INHIBITION
70 | Cc1cncc(C(=O)N2CCN(c3cnn(C)c(=O)c3)CC2)c1 | -5.52%
71 | CN(CCOc1cccc(CNS(C)(=O)=O)c1)C1CCOCC1 | 39.5%
72 | Cc1ncc(C(=O)N2C[C@@H]3CC[C@H]2CN(S(=O)(=O)N(C)C)C3)c(C)n1 | 34.8%
73 | Cc1cccc(CC(=O)N2CCN(c3nccn3C)CC2)c1 | -14.7%
74 | CNS(=O)(=O)c1cccc(CNc2ncccn2)c1 | 50.5%
75 | COc1cc(CNc2nncs2)cc(OC)c1OC | 80.8%
76 | O=C(Nc1cc(-c2ccccc2)on1)N1CCN(CCO)CC1 | 43.9%
77 | C[C@@H]1C[C@H](C(F)(F)F)n2nc(C3CCN(S(C)(=O)=O)CC3)cc2N1 | 1.5%
78 | CNS(=O)(=O)c1ccc(C(=O)Nc2ccc3c(c2)C(=O)NC3)cc1 | -5.26%
79 | COc1ccc(NC(=O)NCCCn2nc3ccccn3c2=O)cc1 | 16.8%
80 | CCc1nc(C)c(C(=O)N[C@@H]2c3ccccc3C[C@@H]2O)o1 | -5.22%
81 | Cc1ccc(N2CCCC(NCc3cc(C)on3)C2)nn1 (centres undefined) | 27.4%
82 | Cc1nc(C(=O)N2CCOC(Cc3ccc(F)cc3)C2)co1 (centres undefined) | -23.4%
83 | N#Cc1ccc(OC2CCN(C(=O)c3ccc4c(c3)OCO4)CC2)nc1 | 40.9%
84 | CCOCC1CN(Cc2cnn(C)c2)Cc2nn(CC3CC3)cc21 (centres undefined) | 67.2%
85 | Cc1nc(C)c(CC(=O)N2CCC(c3ccn4nccc4n3)CC2)s1 | 4.13%
86 | Cn1cnc2c1CCN(Cc1csc(-c3ccc(F)cc3)n1)C2 | -2.522%
87 | Cc1noc(C)c1CN(C)C(=O)CCOc1ccc(Cl)cc1 | 2.65%
88 | CCN(c1ccc(C(=O)NCCN2CCOCC2)cc1)S(=O)(=O)CC | 34.2%
89 | CSc1cc2c(cc1NC(=O)NCC(C)(C)C(N)=O)OCCO2 | 48.5%
90 | O[C@@H]1C[C@H]2CN(Cc3ccsc3)[C@@H](Cc3ccccc3)CN2C1 | 39.3%
91 | Cc1nccn1-c1ccc(CNS(=O)(=O)N2CCC(C)CC2)cn1 | 76%
92 | Cc1cnc(-c2nc(NC3CC3)ncc2-c2cc(C)no2)cn1 | 8.72%

Row | Compound | INHIBITION
93 | Cn1cc(C(=O)OC2CN(c3nc4c(C(F)(F)F)cccc4s3)C2)nn1 | -45.6%
94 | Cn1cncc1CN1CCCC1c1cncc(Oc2ccc(Cl)cc2)n1 (centres undefined) | 96.6%
95 | Cc1cc(C)n(C2CCCN(C(=O)Cc3cccc(F)c3)C2)n1 (centres undefined) | 19.4%
96 | CCCc1noc(C(C)N2CCN(Cc3nc(C)c(C)o3)CC2)n1 (centres undefined) | -12.25%
97 | CNC(=O)CC1CC2(CCN(c3ncccn3)CC2)c2ccccc21 (centres undefined) | 55.6%
98 | COc1cccc(NC(=O)N2CC[C@@H]3CN(C)S(=O)(=O)[C@@H]3CC2)c1 | 55.4%
99 | CC(=O)N1CC[C@@H]2O[C@H](C(=O)Nc3nc(C)cs3)C[C@@H]21 | -24.1%
100 | Cn1nc(COCC2CC2)c2c1CCN(Cc1ccco1)C2 | -12.2%
101 | CCC(=O)Nc1ncn(Cc2cccnc2)n1 | 61.2%
102 | CO[C@@H]1CC[C@@H](NS(=O)(=O)c2cn(C)nc2C)[C@H]1O | 33.8%
103 | Cc1cnc(C)c(N2CCCC(CO)(Cc3ccccc3C)C2)n1 (centres undefined) | 68.4%
104 | CNc1nc(CNC(=O)Nc2cccc(-n3ccc(C)n3)c2)cs1 | 7.42%
105 | CN1CC(C(=O)NC2(c3cccc(F)c3)CCOCC2)CC1=O (centres undefined) | -36%
106 | CC(C)C1CN(C(=O)c2cc(=O)[nH]c(=O)[nH]2)CCCN1CC1CC1 (centres undefined) | 74.8%
107 | CC(=O)N1[C@H](CN(C)C)C[C@@H]2CN(C(=O)c3cccc(F)c3)CC[C@@H]21 | 29.9%
108 | CCn1nc(C)c(S(=O)(=O)N(C)c2ccc(Cl)cn2)c1C | 0.643%
109 | Cc1nsc(N2CCN(CC(=O)NCc3cccnc3)CC2)n1 | -101%
110 | CC(O)CN(C)S(=O)(=O)c1ccc(C#N)cc1F (centres undefined) | 64.6%
111 | Cc1nc(C)n(C2CCCN(C(=O)c3csnn3)C2)n1 (centres undefined) | 11.6%
112 | CC(C)(C)c1n[nH]c(C2CN(C(=O)CCc3cccs3)CCO2)n1 (centres undefined) | -32.5%
113 | N#CCCN(CC1CC1)Cn1cc(Cl)cn1 | 13.3%
114 | O=C(NCCO)c1cc(-c2ccc3c(c2)CCO3)n[nH]1 | 5.85%

Reference: ChEMBL document CHEMBL4513216, “Probing the Open Global Health Chemical Diversity Library for Multistage-Active Starting Points for Next-Generation Antimalarials” (ACS Infect Dis, 2020)
